# In the library only some 1.2% were active in any assay of this set; here they are far more common.
# NOD2 RIPK2 PPI: NOD2-RIPK2 protein interaction inhibition; CHO BLA complementation NOD2-RIPK2, CCF4 ratio; inhibition, % at 4.98 µM; actives 0.38% (n = 360,000); AID 624267; in the data active means inhibition above about 21%;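 further: 0% = vehicle only and 100% = reference blocker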
# Target sequence (O43353 whole entry, looked up): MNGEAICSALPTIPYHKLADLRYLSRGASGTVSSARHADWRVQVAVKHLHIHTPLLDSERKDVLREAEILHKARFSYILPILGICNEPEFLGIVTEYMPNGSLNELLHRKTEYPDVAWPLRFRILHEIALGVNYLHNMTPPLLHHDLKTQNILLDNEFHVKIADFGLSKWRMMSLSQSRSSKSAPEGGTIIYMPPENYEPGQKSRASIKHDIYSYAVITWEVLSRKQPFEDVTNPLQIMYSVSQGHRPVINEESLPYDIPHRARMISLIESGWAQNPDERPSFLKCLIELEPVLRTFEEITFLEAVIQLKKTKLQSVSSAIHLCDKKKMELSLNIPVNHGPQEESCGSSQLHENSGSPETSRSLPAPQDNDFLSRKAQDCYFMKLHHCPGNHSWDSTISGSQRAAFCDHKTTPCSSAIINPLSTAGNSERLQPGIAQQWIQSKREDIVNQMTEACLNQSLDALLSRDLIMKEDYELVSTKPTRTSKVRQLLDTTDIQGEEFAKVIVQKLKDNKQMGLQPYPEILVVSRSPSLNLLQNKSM
# TLR4 MyD88 comp: inhibitors of human TLR4-MyD88 binding; O00206+Q99836; HeLa CL3-4 TLR4/MyD88 BLA complementation, FRET ratio; inhibition, % at 8.4 µM; actives 0.18% (n = 200,000); in the data active means inhibition above about 25%;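 further: 0% = vehicle and 100% = reference inhibitor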
# TLR9-MyD88 block: blocks human TLR9 binding to MyD88 | CHO BLA complementation TLR9-MyD88, CCF4 FRET ratio | Q9NR96+Q99836 | AID 504734 | inhibition, % at 4.98 µM | actives 0.21% (n = 340,000);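 active means inhibition above the mean over all tested compounds plus 3 SD, cut at about 21% in these data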;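 further: 0% = DMSO only wells and 100% = clavulanate BLA inhibitor control wells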
# ABHD5-PLIN5 inh: inhibitors of human ABHD5-perilipin-5 interaction; Q00G26+Q8WTS1; Split G. princeps luciferase complementation, luminescence, 4 h; inhibition, % at 4 µM; actives 0.78% (n = 360,000); AID 602281;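 active means inhibition above the mean inhibition across every tested compound plus 3 SD, cut at about 22% in these data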;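 further: 0% = DMSO only wells and the 100% control is not disclosed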
# TLR9-MyD88 cf: TLR9-MyD88 interaction inhibition, confirmation; shares compounds with TLR9-MyD88 block; CHO TLR9/MyD88 BLA complementation, CCF4 FRET ratio; inhibition, % at 4.98 µM; actives 51% (n = 680);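 active means mean inhibition across three repeats above about 21% taken from the earlier screen, limit read from the data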;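 further: blue over green emission ratio reports constitutive TLR9 MyD88 association via BLA complementation; 0% = DMSO vehicle wells and 100% = clavulanate BLA inhibitor wells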
# BLA counter: non-selective beta-lactamase inhibitors in TLR9-MyD88 counter-screen; inhibition, % at 4.98 µM; CHO-BLA cells, CCF4 FRET ratio, BLA reporter; shares compounds with TLR9-MyD88 block; actives 7% (n = 680);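 active means mean inhibition above a 50% cutoff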;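 further: counterscreen of TLR9-MyD88 hits on CMV-driven BLA in CHO-K1 cells; 0% = DMSO alone and 100% = clavulanate blocking BLA; higher means less blue over green ratio so more BLA blockade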
# TLR9 CHO tox: CHO cell toxicity counter-screen for TLR9-MyD88 inhibitors. TLR9-MyD88 CHO cells cytotoxicity, luminescence. shares compounds with TLR9-MyD88 block. actives 39% (n = 680). inhibition, % at 4.98 µM; in the data active means inhibition above about 11%
# Numbers without * were called inactive; nt = not tested or not shown.
SMILES,NOD2 RIPK2 PPI,TLR4 MyD88 comp,TLR9-MyD88 block,ABHD5-PLIN5 inh,TLR9-MyD88 cf,BLA counter,TLR9 CHO tox
O=C1/C(=C/c2ccncc2)Cc2ccccc21,-20,nt,-9,17,nt,nt,nt
C=CCCC1(C)C(=O)N(c2ccccc2)c2ccccc21 (stereo not drawn),5,-15,4,-2,nt,nt,nt
COc1ccc(N(C(=O)c2ccco2)C(C(=O)NC2CCCCC2)c2cccs2)cc1OC (stereo not drawn),-3,-7,-1,5,nt,nt,nt
COc1cccc(C2=CC(c3ccc(OC)c(OC)c3OC)n3nnnc3N2)c1 (stereo not drawn),15,1,22*,5,3,4,3
O=[N+]([O-])c1ccc2c(c1)nc(CO)n2Cc1ccccc1,-5,nt,4,-3,nt,nt,nt
COc1ccc(S(=O)(=O)N2CCOCC2)cc1NC(=O)COC(=O)c1oc2ccccc2c1C,-26,nt,3,-1,nt,nt,nt
Cc1ccc(NC(=O)/C(CN(C)C)=N\O)cc1,13,17,24*,10,6,8,0
CCN(CC)c1ccc(C=NNc2ccc([N+](=O)[O-])cn2)cc1,14,nt,22*,-1,38*,39,3
COCC(=O)OCC(=O)N1N=C(c2ccc(Cl)cc2)CC1c1ccco1 (stereo not drawn),-1,-7,12,7,nt,nt,nt
CCCCNC(=O)C(NC(=O)c1ccc2c(c1)OCO2)C(=O)c1ccccc1 (stereo not drawn),-13,nt,nt,-9,nt,nt,nt
O=C1/C(=C\c2ccccc2)CCc2c1[nH]c1ccccc21,12,10,9,-11,nt,nt,nt
Cc1ccsc1C1C=C(c2cccc(Br)c2)Nc2ncnn21 (stereo not drawn),20,0,28*,-3,5,2,7
Fc1cccc(/C=N/Nc2ccc(Cl)nn2)c1,5,nt,23*,-7,2,0,3
CN1CCN(C(=O)CSc2nc(-c3cccs3)cc(-c3cccs3)c2C#N)CC1,18,-10,24*,14,21,19,5
CCCCNc1c(-c2ccc(SC3CCCCC3)c(OC)c2)nc2ccc(C)cn12,12,nt,-5,-19,nt,nt,nt
CCCn1c(/C=C/c2cc[n+](C)cc2)nc2ccccc21,16,nt,30*,5,17,22,-1
CCN1CCN(Cc2c(O)ccc3c2O/C(=C\c2ccc(C)cc2)C3=O)CC1,16,10,21*,-7,10,14,1
COc1ccc(C(=O)/C=C/c2ccc(O)cc2)c2c1CC(O)C(C)(C)O2 (stereo not drawn),3,nt,23*,0,6,5,5
O=C(COC(=O)c1ccc2c(c1[N+](=O)[O-])C(=O)c1ccccc1C2=O)NC1CC1,19,7,25*,-1,12,-4,19*
Cc1oc(-c2cc(F)ccc2F)nc1CN1CCN(c2cnccn2)CC1,1,-2,22*,-8,-2,-3,2
COc1ccc(Nc2nc3cc(C)ccc3cc2C#N)c(OC)c1,-6,4,6,-5,nt,nt,nt
CC(O)CNc1nc(NCc2ccccc2)c2cnn(C)c2n1 (stereo not drawn),1,nt,2,-14,nt,nt,nt
O=C(CSc1nncs1)Nc1nccs1,0,nt,26*,2,0,-2,-1
Cc1ccc(-n2[nH]c(C)c(/C=N/c3ccccn3)c2=O)cc1,-3,-17,3,-11,nt,nt,nt
O=C(NC1CCCC1)c1cccc(S(=O)(=O)N2CCCC2)c1,-4,nt,0,-9,nt,nt,nt
SMILES,NOD2 RIPK2 PPI,TLR4 MyD88 comp,TLR9-MyD88 block,ABHD5-PLIN5 inh,TLR9-MyD88 cf,BLA counter,TLR9 CHO tox
CCCNC(=O)c1ccccc1NC(=O)Cc1ccc(OC)c(S(=O)(=O)N2CCOCC2)c1,-1,nt,-5,0,nt,nt,nt
CCOC(=O)Cc1csc(/N=C/c2c(O)n(-c3ccccc3C(F)(F)F)c(=O)c3ccccc23)n1,9,18,22*,5,8,9,10
COc1ccc(CN2CCC(CNC(=O)NC3CCCCC3)CC2)cc1,2,6,22*,1,-1,2,0
CCS(=O)(=O)Nc1ccc(C(=O)c2ccccc2)cc1,8,6,22*,-1,-6,-4,5
CC(=O)Nc1nc2n(n1)C(c1ccccc1)C=C(c1ccccc1)N2 (stereo not drawn),56*,18,56*,-2,34*,40,1
c1ccc(-c2cnn3c(-c4ccccc4)c(-c4ccccc4)nc3n2)cc1,9,13,23*,7,60*,58*,-3
OCc1ccccc1CNCc1ccccc1,3,4,6,-1,nt,nt,nt
Cc1cc(NC(=O)c2c([N+](=O)[O-])cnn2C)no1,-9,-13,34*,3,3,-6,0
CS(=O)(=O)c1ncc(Cl)c(C(=O)Nc2ccc(N3CCOCC3)cc2)n1,47*,25,43*,60*,47*,34,95*
CSc1ccccc1C(=O)N1CCC2(CC1)CC(=O)c1ccccc1O2,-6,nt,-3,9,nt,nt,nt
CCOC(=O)COc1ccc2ccccc2c1/C=C/[N+](=O)[O-],-1,0,24*,8,34*,-3,90*
COCCCn1c(SCC(=O)N2CCCC2=O)nc2ccccc2c1=O,-1,nt,-2,-5,nt,nt,nt
CC(C)NC(=S)N/N=C/c1cc(Br)ccc1O,15,19,21*,-7,16,9,4
Cc1cc(C(=O)NCc2ccco2)c2ccccc2n1,-1,-10,4,7,nt,nt,nt
CC(C)(C)OC(=O)C[C@@H]1C/C=C\C[C@H](CC(=O)N(CCO)Cc2ccccc2)C(=O)NC[C@H](c2ccccc2)OC1=O,-11,nt,5,4,nt,nt,nt
Cc1ccc(Cn2c(O)c(N=O)c3ccccc32)cc1,13,9,24*,-5,1,3,5
O=[N+]([O-])c1ccc2c(c1)C=C1CCCCC1(N1CCCCC1)O2 (stereo not drawn),-14,6,24*,-2,-8,-5,-1
O=C(c1ccc2c3c(cccc13)CC2)C1CCCN(Cc2cccnc2)C1 (stereo not drawn),-8,-10,6,5,nt,nt,nt
CC1(C)Cc2c(C#N)c(NCC3CCCO3)nc(-c3ccco3)c2CO1 (stereo not drawn),-11,-10,-1,16,nt,nt,nt
c1ccc(NCc2nc3ccccc3n2CCOc2ccccc2)cc1,-12,-4,-11,3,nt,nt,nt
CS(=O)(=O)Nc1nc2n(n1)C(c1ccccc1)C=C(c1ccc(Br)cc1)N2 (stereo not drawn),47*,17,37*,-8,8,9,2
O=S(=O)(c1ccccc1)c1nc(Nc2cccc(O)c2)sc1Cl,7,-8,21*,-3,-1,-3,-1

# Screens as filed in PubChem BioAssay.
